Test results published in PubChem BioAssay AID493083 (Broad Institute, 2011).
Hit rate of the full screen: of about 2,400 compounds, about 95 (4%) were called active. Roughly 3% stayed inconclusive and do not appear here. Not all results are given here. Potency and affinity values are given separately. Values without a mark were called inactive.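 How the source made its calls: active means compounds lowering signal whose fitted AC50 is at most ten times the top tested dose; inconclusive means flat fit with moderate inhibition, or poor curve fit; inactive means the rest.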

assay: GFP reporter loss versus dox-driven RFP – NIH3T3 R4 cells, cherry-pick, set 3, dose response (AID 493083); conditions: NIH3T3 R4 HSF-1 GFP reporter, heat shock, 48 h; series mostly up to 19.5 µM; activity change, negative = inhibition: at the top concentration;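 further: 0% = neutral control wells and -100% = didemnin B positive control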

Row | Structure (SMILES) | activity change, negative = inhibition [%]
1 | O=C1CCCN1CCC1CCN(C(=O)Nc2ccccc2)CC1 | -0.501
2 | CC(C)CCNC(=O)c1ccc2c(SCC(=O)O)c3c(nc2c1)CCC3 | -3.07
3 | COc1ccc(OC)c(NC(=O)C2CCCN(S(=O)(=O)c3c(C)nn(C)c3C)C2)c1 (configuration not stated) | -0.401
4 | O=C(NCc1ccncc1)C(=O)Nc1nc(C23CC4CC(CC(C4)C2)C3)cs1 | 33.4
5 | Cc1cccc(C)c1NC(=O)c1cccnc1 | -2.88
6 | COc1ccc(C)c2sc(NC(=O)C3=COCCO3)nc12 | -4.67
7 | Cc1ccc(N2C(=O)N(CC(=O)NC(N)=O)C(=O)C2C)cc1 (configuration not stated) | -1.14
8 | COc1cccc(Nc2ccc(C(=O)O)cc2N)c1 | -0.631
9 | Cn1c(=O)c2c(ncn2CC(=O)Nc2cccc(S(=O)(=O)Nc3ccccc3F)c2)n(C)c1=O | 8.04
10 | C/C(=N\NC(=O)c1c(C)nc2ccccn12)c1ccc(C(C)(C)C)cc1 | 8.05
11 | CCOC(=O)c1c(C)[nH]c(C)c1S(=O)(=O)NCCc1cccs1 | 3.28
12 | CCOC(=O)c1c(N2CCCCC2)c2ccccc2[nH]c1=O | 2.34
13 | CC(C)(C)c1ccc(/C=N/N2C(=O)CSC2=S)cc1 | -1.35
14 | NNC(=S)Nc1ccccc1Cl | -2.15
15 | O=C(NCCN1CCCCC1)Nc1ccccc1Cl | -12.4
16 | CC(C)C(=O)Nc1cccc(-c2nc3ncccc3o2)c1 | -3.12
17 | CC(=O)Nc1nn(C)c2nc(C)cc(C)c12 | -7.96
18 | Cc1cc(C)c(NC(=O)Nc2ccc3c(c2)OCO3)c(C)c1 | 10.5
19 | O=C(/C(=C(\[O-])c1ccccc1)[n+]1ccc2ccccc2c1)c1ccc([N+](=O)[O-])cc1 | -3.91
20 | CCOC(=O)Cc1cnc(NC(=O)c2ccccc2)s1 | 14.6
21 | CCOC(=O)c1sc(NC(=O)Nc2ccccc2F)nc1C | 2.48
22 | N#Cc1cccc(C#N)c1Oc1ccc(S(=O)(=O)Nc2ccc(Cl)cc2)cc1 | 27.6

Row | Structure (SMILES) | activity change, negative = inhibition [%]
23 | CCOC(=O)CCCNS(=O)(=O)c1c(C)ccc2nsnc12 | -5.83
24 | COc1ccc(/C=C/C(=O)NC(=S)NCCc2ccc(OC)c(OC)c2)cc1 | 0.071
25 | COc1ccc(-n2c(C)c(C(C)=O)c(C(C)=O)c2C)cc1 | -9.69
26 | O=C(O)C1CCC(=O)N(C2CCCCC2)C1c1ccccc1Cl (configuration not stated) | -8.3
27 | O=C(CC1C(=O)NCCN1Cc1ccccc1F)NC1CCCCCC1 (configuration not stated) | -11.2
28 | Cc1nn(-c2ccccc2Cl)c(Cl)c1/C=N/Nc1nc2ccccc2s1 | 8.96
29 | COc1ccccc1-c1nnc(SC2CCc3ccccc3NC2=O)s1 (configuration not stated) | 16.7
30 | N#CCCn1nnc(-c2ccccc2F)n1 | -4.93
31 | Cc1ccccc1OCC(=O)Nc1ccc2c(c1)C(=O)N(CCC(=O)O)C2=O | -0.08
32 | O=[N+]([O-])c1ccc(Nc2ccc(F)cc2)cc1 | 0.888
33 | COc1nnc(-c2ccc(C(=O)N3C[C@@H]4C[C@H](C3)c3cccc(=O)n3C4)cc2)c2ccccc12 | -9.99
34 | O=C(N1CCCCC1)N1CCN(S(=O)(=O)c2ccccc2)CC1 | 5.28
35 | COc1ccc(S(=O)(=O)N2CCCC2)cc1C(C)C | 3.89
36 | CCN(C1CCS(=O)(=O)C1)S(=O)(=O)c1cccs1 (configuration not stated) | -2.59
37 | Cc1ccnc(NC(=O)CS(=O)(=O)c2ccccc2)c1 | 0.818
38 | Cc1c(Cl)cccc1NC(=O)CS(=O)(=O)c1ccccc1 | -2.14
39 | Cc1ccccc1OCCC(=O)OCC(=O)N1c2ccccc2NC(=O)C1(C)C | -1.03
40 | Cc1c(-c2nc(-c3ccc(C(C)(C)C)cc3)no2)n(C)oc1=O | 1.67
41 | O=C(NCc1ccncc1)c1ccc(Cl)c(S(=O)(=O)N2CCOCC2)c1 | 16.6
42 | CCOC(=O)c1cnc2ccc(C(=O)OC)cc2c1NCCCN1CCOCC1 | -0.453
43 | CCC(C(=O)OCC(=O)Nc1cc(Cl)ccc1Cl)c1ccccc1 (configuration not stated) | -0.627
44 | O=C(O)c1cccc(Nc2ccnc(Nc3cccc(C(=O)O)c3)n2)c1 | -5.94

Row | Structure (SMILES) | activity change, negative = inhibition [%]
45 | Cc1cc(Nc2cccc(Cl)c2)nc(-c2ccccc2O)n1 | 2.12
46 | CC(=O)NC(=S)Nc1cccc(S(=O)(=O)NC2=NCCC2)c1 | -1.24
47 | Cn1c(=O)c2ncn(CC(=O)Nc3ccc4c5c(cccc35)CC4)c2n(C)c1=O | 29.5
48 | COc1ccc(OCCN2C(=O)c3ccccc3C2=O)cc1 | -7.76
49 | CCN(CC)C(=O)CN1C(=O)/C(=C/c2ccccc2)SC1=S | 6.39
50 | CC(C)N1CCC(N2CCN(C3CCCC3)CC2CCO)CC1 (configuration not stated) | -0.505
51 | CC(CCc1ccccc1)NC(=O)CCNS(=O)(=O)c1ccccc1 (configuration not stated) | 1.85
52 | CCCC(C)NS(=O)(=O)c1ccccc1 (configuration not stated) | -1.47
53 | Cc1ccc(-c2nnn(CC(=O)N(Cc3cccs3)C(C(=O)NC3CCCC3)c3ccncc3)n2)cc1 (configuration not stated) | 20.9
54 | CCCN(CCC)S(=O)(=O)c1ccc(NC(=O)c2cc(C(=O)OC)cc([N+](=O)[O-])c2)cc1 | 8.28
55 | NC(=O)CC(NC(=O)Cc1ccc(Cl)cc1)c1ccc(NC2CCCCCC2)c([N+](=O)[O-])c1 (configuration not stated) | -4.13
56 | Cc1cc(C)cc(SCc2noc(C(=O)NCc3ccccc3)c2C(=O)NCc2ccccc2)c1 | -2.26
57 | O=[N+]([O-])c1ccccc1CCc1cnc(Cl)s1 | -12.9
58 | O=C(CNC(=O)C1CCCCC1)NC1=NCCS1 | -0.457
59 | CC(C)(C)N1[C@@H](CC(=O)O)c2cc(C(F)(F)F)ccc2S1(=O)=O | 1.39
60 | Cc1cc(C)n(-c2ccc(NC(=O)C3CCCCN3C(=O)c3ccoc3C)cc2)n1 (configuration not stated) | 7.41
61 | COc1ccc(C(C(=O)NC2CCCCC2)N(C(=O)CCl)c2cccc(Cl)c2)cc1 (configuration not stated) | 122
62 | COc1ccc(C(C)NC(=S)NC2CCCCC2)cc1OC (configuration not stated) | 3.12
63 | O=C1N=C(N2CCCC2)S/C1=C\C=C\c1ccccc1 | 7.74
64 | Cc1nn2c(CN(C(=O)CN3CCOCC3)c3ccccc3)nnc2c2ccccc12 | -1.66
65 | O=C(CCCCn1c(=O)[nH]c2ccsc2c1=O)NCc1cccnc1 | 0.446
66 | CCCC(=O)Nc1cccc(NC(=O)c2cccc([N+](=O)[O-])c2C)c1 | 8.31

Row | Structure (SMILES) | activity change, negative = inhibition [%]
67 | CCOC(=O)/C(C#N)=C/c1cc(C)n(-c2ccccc2)c1C | 23.8
68 | Cc1cccc(NC(=O)c2sc(-c3ccccc3)nc2-c2ccc([N+](=O)[O-])cc2)c1 | 1.84
69 | CCCCNC(=O)C(c1ccc(OCC(=O)OC)c(C(=O)OC)c1)N(CCc1c[nH]c2ccccc12)C(=O)CCCCCN1C(=O)NC(c2ccc(-c3ccccc3)cc2)C(C(=O)OCc2ccccc2)=C1C (configuration not stated) | -3.99
70 | CC1=C(C(=O)Nc2ccccc2)C(c2cc(CN3CCOCC3)cs2)C2=C(CCCC2=O)N1 (configuration not stated) | -6.96
71 | COC(=O)C1(Cc2ccccc2)NC(c2ccccc2C)C2C(=O)N(c3ccc4c(c3)OCO4)C(=O)C21 (configuration not stated) | 1.42
72 | CCN(C(=O)COC(=O)/C=C/c1ccccc1)C1CCCCC1 | -5.04
73 | Cc1cccc(N(Cc2ccccc2)C(=O)CCl)c1 | 30.1
74 | CC(C)(C)C(CN1CCCC1)OC(=O)c1ccccc1 (configuration not stated) | -1.59
75 | COc1ccc(OC)c(N=C2SCCCN2C(=O)c2ccc(N3C(=O)CCC3=O)cc2)c1 | -7.4
76 | CCOc1ccc(CCNC(=O)c2nn(C)c3c2CS(=O)(=O)c2ccccc2-3)cc1 | 16.6
77 | Cc1cc(C)c2cc(CN(CCN(C)C)C(=O)Nc3ccccc3Cl)c(=O)[nH]c2c1 | 5.03
78 | Cc1ccc(C(=O)N2CCCC(Nc3ccc(F)cc3)C2)cc1C (configuration not stated) | 0.822
79 | Cc1ccc(-n2ncc3c(NCc4ccc5c(c4)OCO5)ncnc32)c(C)c1 | 26.2
80 | Nc1ccccc1SCC(=O)Nc1ccc2c(c1)OCCO2 | -0.379
81 | CC(=O)c1ccc(NC(=O)c2cnn3ccccc23)cc1 | 5.6
82 | Cc1cc(/C([O-])=C(/C(=S)Nc2ccccc2)[n+]2ccccc2)c(C)n1-c1ccccc1 | 5.95
83 | NC(=O)COC(=O)c1cc(=O)[nH]c2ccccc12 | -4.28
84 | COc1ccc(NC(=O)CN(C)CC(=O)Nc2ccc3c(c2)CCC3)cc1 | -2.35
85 | CCO[C@@H]1OC(C(=O)NCc2ccccc2)=C[C@H](c2ccc3c(c2)OCO3)[C@H]1CCCO | -7.04
86 | CC[n+]1c(/C=C/c2cc([N+](=O)[O-])ccc2O)ccc2ccccc21 | 14.5
87 | COc1ccc(N2CCN(S(=O)(=O)c3cc4c(cc3C)N(C(C)=O)CCO4)CC2)cc1 | 10.3
88 | COc1ccc(NC(=O)CCN2CCN(S(=O)(=O)c3ccc(OC)cc3)CC2)cc1 | 13.3

Row | Structure (SMILES) | activity change, negative = inhibition [%]
89 | Cc1cc(NC(=O)C2C3C(=O)N(Cc4ccc(Cl)cc4)C(C(=O)NC(C)(C)C)C34C=CC2(C)O4)no1 (configuration not stated) | -4.82
90 | COc1cc(OC)c(NC(=O)CN(C)S(=O)(=O)c2ccc3[nH]c(=O)oc3c2)cc1Cl | -1.32
91 | O=C(CCl)Nc1ccccc1C(=O)c1ccccc1 | 1.46
92 | O=C(CCl)NC(Cc1ccccc1)c1ccccc1 (configuration not stated) | 4.64
93 | O=C1C2CCCN2c2ccc(S(=O)(=O)N3CCOCC3)cc2N1Cc1cccc(C(F)(F)F)c1 (configuration not stated) | 2.71
94 | O=C(CSc1nnc(CNC(=O)c2cccs2)o1)NCc1ccc(F)cc1 | -4.17
95 | COCCNC(=O)CSC1=N/C(=C/c2ccc(Cl)c(Cl)c2)C(=O)N1c1ccccc1F | 34.4
96 | CC(C)Sc1nc(SCC(=O)NCc2ccco2)c2c3c(sc2n1)COC(C)(C)C3 | 17.8
97 | CCOC(=O)N1CCN(C(=S)Nc2ccc(C)cc2C)CC1 | -2.21
98 | CC1CCCN(S(=O)(=O)c2ccc(Br)s2)C1 (configuration not stated) | 1.88
99 | Cc1ccc(Cl)cc1NC(=O)C1COc2ccccc2O1 (configuration not stated) | -0.666
100 | CN(C)c1ccc(/C=N/NC(=O)C2COc3ccccc3O2)o1 (configuration not stated) | 7.29
101 | O=S(=O)(Cc1cc(Oc2ccccc2)nc(-c2ccccc2)n1)c1ccccc1 | 23.5
102 | O=C(O)C(=O)Nc1ccc(NC(=O)C(c2ccccc2)c2ccccc2)cc1 | -4.7
103 | CCCS(=O)(=O)N1CCc2cc(OC)c(OC)cc2C1 | -3.49
104 | Nc1ncnc2nc(N3CCN(C(=O)c4ccccc4)CC3)[nH]c12 | -1.58
105 | O=C(CSC(=S)N1CCOCC1)Nc1nc(-c2ccccc2)c(-c2ccccc2)o1 | -2.41
106 | Nc1nc(Cl)nc2c1ncn2C1CC(O)C(CO)O1 (configuration not stated) | 1.43
107 | CN1CCN(S(=O)(=O)c2cccc(C(=O)NCCC3=CCCCC3)c2)CC1 | -0.832
